AmpC detergent = qHTS Inhibitors of AmpC Beta-Lactamase (assay with detergent); P00811; AmpC hydrolysis of nitrocefin, absorbance 480 nm, 0.01% Triton; Potency, µM (titrated, usually from 114 µM), for inactives: top-dose activity change, negative = inhibition, hits mostly inhibitors; 370,000 compounds, 0.041% hits;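 note: 0% = no-compound wells and -100% = no-enzyme wells; nearly all actives have a fitted effect of over 25% in size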
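20 mM phosphate pH 7.0 + 0.01% (detergent screen) or 0.0001% Triton X-100; 5.3 nM AmpC reagent; cpd preinc 15 min RT; nitrocefin (800 uM stock) to start; A480 q20 s × 4 min; Activity was normalised to no-enzyme and no-compound control wells.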
LmPK inhibitor = qHTS Assay for Inhibitors of Leishmania Mexicana Pyruvate Kinase (LmPK); Q27686; purified LmPK, Kinase-Glo ATP luminescence, 1 h; Potency, µM (top dose mostly 57.5 µM), for inactives: at the highest dose activity change, negative = inhibition, hits mostly inhibitors; 290,000 compounds, 0.37% hits; AID 1721, 2009
Target sequence (Q27686 whole entry, looked up): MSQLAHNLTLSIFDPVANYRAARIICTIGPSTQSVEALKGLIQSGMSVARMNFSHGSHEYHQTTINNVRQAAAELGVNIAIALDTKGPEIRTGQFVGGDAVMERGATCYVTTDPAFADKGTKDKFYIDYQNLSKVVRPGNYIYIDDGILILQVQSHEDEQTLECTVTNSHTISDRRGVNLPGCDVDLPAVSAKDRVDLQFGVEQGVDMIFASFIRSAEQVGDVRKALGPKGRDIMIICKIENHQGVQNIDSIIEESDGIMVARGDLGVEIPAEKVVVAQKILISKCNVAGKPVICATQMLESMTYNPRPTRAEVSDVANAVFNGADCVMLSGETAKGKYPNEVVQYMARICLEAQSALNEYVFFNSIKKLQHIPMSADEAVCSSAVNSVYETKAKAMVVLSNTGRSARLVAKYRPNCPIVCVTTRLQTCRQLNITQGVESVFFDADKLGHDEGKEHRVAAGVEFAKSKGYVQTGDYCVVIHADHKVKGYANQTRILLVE
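Pyruvate kinase activity monitored as ATP production (luciferase luminescence). Conditions: 0.1 nM enzyme, 0.5 mM PEP, 0.1 mM ADP, 1 h, RT; normalized against uninhibited and no-enzyme wells.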
AMA1 RON2 block = qHTS for Inhibitors of AMA1-RON; Towards Development of Antimalarial Drug Lead: Primary Screen. AlphaScreen AMA1-biotinylated RON2 peptide binding. 360,000 compounds, 0.2% hits. Plasmodium falciparum AMA1 (3D7) - RON2 peptide interaction. AID 720542, 2013. Potency, µM (highest dose often 58.2 µM), inactives show top-dose activity change, negative = inhibition, hits mostly inhibitors;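 note: 0% = vehicle wells and -100% = peptide control; nearly all actives have a fitted effect of over 45% in size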
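AMA1 (3D7) with his tag at 25 nM final met compounds first, then biotinylated RON2 peptide at 25 nM; detection used donor plus acceptor beads, 10 µg/mL apiece, read by AlphaScreen after 30 min at room temperature.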
Giardia FBPA inh = qHTS Assay for Inhibitors of Fructose-1,6-bisphosphate Aldolase from Giardia Lamblia; Potency, µM (highest dose often 59.6 µM), for the others: top-dose activity, negative = inhibition, hits mostly inhibitors; 290,000 compounds, 0.71% hits; A8B2U2; purified Giardia FBPA; note: nearly all actives have a fitted effect of over 55% in size
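Giardia FBPA (40 nM reagent) was preincubated 10 min at RT with compound (up to 57.5 uM final), then substrate plus GAPDH/TPI/NAD/arsenate coupling system with diaphorase/resazurin was added; resorufin fluorescence (525/598 nm) was read after 20 min.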
AmpC inh no detg = qHTS Inhibitors of AmpC Beta-Lactamase (assay without detergent); AmpC nitrocefin hydrolysis, absorbance 480 nm, 0.0001% Triton; Potency, µM (titrated, usually from 57.1 µM), for the others: at the highest dose activity change, negative = inhibition, hits mostly inhibitors; 330,000 compounds, 0.52% hits; AID 485341, 2010;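 note: plate controls were no compound for no effect and no enzyme for full effect; nearly all actives have a fitted effect of over 20% in size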
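AmpC (5.3 nM in the dispensed reagent) in 20 mM phosphate pH 7.0 with 0.01% (detergent screen) or 0.0001% Triton X-100 was preincubated with compounds for 15 min at room temperature. Nitrocefin was then added from an 800 uM solution, and hydrolysis was followed at 480 nm.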
An asterisk follows results filed as active; ? = inconclusive; . = not tested or not shown; [ ] = another dose, or the depositor's remark. In the library only some 1.3% were active in any assay of this set; here they are far more common. Calls come from the whole dose curve; as a rule, active = well fitted curve in the direction sought with a large enough effect; inconclusive = small, poorly fitted or top-dose-only effect, or another doubt; inactive = no such curve, though single readings can be large; an effect the other way counts as inactive or inconclusive. Unless noted, % is set by controls: 0 for no effect and ±100 for the full control effect; potency is the fitted concentration of half-maximal effect.

SMILES | AmpC detergent | LmPK inhibitor | AMA1 RON2 block | Giardia FBPA inh | AmpC inh no detg
C=CCn1c(C)cc(C)c(C#N)c1=O | -3% | 6% | 6% | 13% | -20%
COCCCNC(=O)CC1Oc2ccccc2NC1=O (configuration not stated) | ? | 1% | 20% | 6% | 10µM*
Cc1ccccc1NNC(N)=S | ? | 0% | 21% | ? | -16%
Cc1ccc(-c2n[nH]c(=S)n2/N=C/c2ccc(C)o2)cc1 | 2% | -13% | 15%[2.32 µM] | 8% | -20%
CCc1c(C)nc2[nH]nc(-c3ccccc3C)n2c1=O | -1% | -3% | -10% | -14% | 0.28µM*
Cc1nnc(N/N=C/c2cc(C)n(-c3ccc(F)cc3)c2C)n1N | ? | 3% | 36% | 10µM* | 2%
S=c1[nH]nc(COc2ccccc2)n1C1CCCCC1 | -7% | 13µM* | 4% | 17% | -43%
CC(=O)c1ccc(NC(=O)CSc2nc(C3CC3)nc3ccccc23)cc1 | -9% | -2% | 4% | 0% | 4%
FC(F)(F)c1ccc(/C=N/N2CCN(Cc3ccccc3)CC2)cc1 | ? | 3% | 20µM* | 0% | -2%
O=C(Nc1ccc(C(=O)N2CCCC2)cc1)c1ccccc1F | ? | 14µM* | -5% | 0% | 1%
O=C(CSc1cccc[n+]1[O-])Nc1ccccc1C(F)(F)F | . | . | 37% | . | -21%
CCOc1cccc(CNc2ccc(O)cc2)c1OCc1ccc(Cl)cc1Cl | -9% | 5% | -8% | 13µM* | -32%
O=C(Nc1ccccc1F)c1ccc(O)c2ncccc12 | -14% | . | . | . | -32%
CC1(C)S[C@@H]2[C@H](NC(=O)C(N)c3ccccc3)C(=O)N2[C@H]1C(=O)O (some centres not stated) | . | . | . | -12%[21.7 µM] | .
O=C1CC(C(=O)Nc2ccc(C(=O)N3CCOCC3)cc2)C2(CCCCC2)O1 (configuration not stated) | 3% | 0% | -2% | 0% | 5µM*
COCCOCCn1c(/C=C/c2ccccc2)nc2ccccc21 | 1% | 14µM* | 7% | ? | 28%
O=C(N/N=C/c1ccccn1)c1ccccc1 | -8% | -10% | 90% | 9% | -10%
CCn1c(-c2ccc3[nH]c(C)c(C)c3c2)n[nH]c1=S | -14% | 28µM* | 16% | 0% | -31%
O=C(Nc1ccc([N+](=O)[O-])cc1O)Nc1ccccc1Br | . | . | . | -21% | .
N/C(=N\OC(=O)c1ccco1)c1ccc(Br)cc1 | -12% | -22% | 0% | 5% | -13%
Cc1cc(C(=O)Nc2c(C)n(C)n(-c3ccccc3)c2=O)c(C)o1 | 3% | 0% | 1% | 0% | 0.16µM*
C=CCNc1nc(C(=O)OCC(=O)c2ccc(Cl)cc2)cs1 | -11% | . | 20% | . | -43%
CCOc1ccccc1CN1CCC(O)CC1 | -2% | 2% | -12% | -17% | -11%
COc1cccc(NC(=O)c2ccccc2)c1 | -6% | . | 2% | . | -11%
CC(C)Cn1c(-c2ccccc2F)n[nH]c1=S | 1% | -7% | 70% | -8% | -22%
O=[N+]([O-])c1ccccc1/C=N\N1CCN(Cc2ccccc2Cl)CC1 | ? | -5% | 20µM* | -1% | -18%
COc1ccc(N2C(=O)CSC23C(=O)N(CC(=O)NCCc2ccccc2)c2ccccc23)cc1 (configuration not stated) | 1% | . | . | . | .
NC1CCCC[C@H]1N (some centres not stated) | . | . | . | -10% | .
COc1cccc(CNC(=O)c2cccn2-c2nnc(N3CCCC3)s2)c1 | 3% | . | . | . | .
